Common to all, as to type: functional
The test system of test [1] is Plasmodium falciparum. The test can be described thus: GSK_TCMDC: Inhibition of Plasmodium falciparum 3D7 in whole red blood cells, using parasite LDH activity as an index of growth. Test compounds present at 2uM.
In test [2] the test system is Plasmodium falciparum. As to the kind of experiment: GSK_TCMDC: Inhibition of Plasmodium falciparum Dd2 in whole red blood cells, using parasite LDH activity as an index of growth. Test compounds present at 2uM.
The test system of test [3] is HepG2. As to the kind of experiment: GSK_TCMDC: Percent inhibition of human HepG2 cell line. Test compounds present at 10uM.

This passage reports Inhibition results from ChEMBL document CHEMBL1157539, “Thousands of chemical starting points for antimalarial lead identification” (Nature, 2010).

SMILES strings stand for the structures.

Broadly, the Inhibition is how much of the control response was suppressed. A lower Inhibition goes with a response near the control. `O=S(=O)(c1ccccc1OC(F)(F)F)C1CC2CCC(C1)N2S(=O)(=O)c1cccc(C(F)(F)F)c1` (stereo not drawn): the Inhibition is reported as 99% in test [1], 99% in test [2] and 5% in test [3].
Take `Cc1ccccc1C1CCN(C2CCC(NC(=O)C3=Cc4cc(Cl)ccc4OC3)CC2)CC1` (stereo not drawn): the Inhibition in test [1] stood at 100%; in test [2], 99%; in test [3], 51%.
For the compound `Cc1c(Cl)ccc2sc(N3CCN(C(=O)c4ccc([N+](=O)[O-])o4)CC3)nc12`, the Inhibition in test [1] came out at 96%; in test [2] it was 93%; in test [3] it was 0%.
For `CN1CCN(CCCN(Cc2cccc(-c3ccc(CNC4CCCC4)cc3)c2)C(=O)/C=C/c2ccccc2)CC1.O=C(O)C(F)(F)F` the same measures were 98%, 96% and 62%.
Turning to `CC(C)(C)OC(=O)N[C@@H](Cc1ccccc1)C(=O)Nc1cccc(-c2cccc(NC(=O)[C@H](Cc3ccccc3)NC(=O)OC(C)(C)C)c2)c1`, the figures for the Inhibition in test [1], in test [2] and in test [3] were 100%, 97% and 10%, respectively.
As to `Cc1cc(N[C@@H](Cc2ccccc2)C(=O)NC2CCCC2)nc(NCCCOC(C)C)n1.O=C(O)C(F)(F)F`, the Inhibition came out at 92% in test [1], 43% in test [2] and 0% in test [3].
For the compound `COc1cc2c(=O)c(Cc3ccc(Cl)cc3)c(C)[nH]c2cc1F`, the values for the Inhibition in test [1], in test [2] and in test [3] were 85%, 28% and 13%, respectively.
Take `CC1(C)C(=O)Nc2ccccc2N1C(=O)CN1CCN(c2ccccc2O)CC1`: the Inhibition in test [1] was determined as 92%; in test [2], 72%; in test [3] it was 7%.
For `COc1ccc(C(=O)O)cc1OCc1ccccc1`, in that order: 99%, 0% and 0%.
For `COc1cccc(Cc2cnc3nc(N)nc(N)c3c2C)c1` the same measures were 94%, 76% and 57%.
`COc1cccc(-c2cc(C(F)(F)F)n3ncc(C(=O)Nc4cc(C)ccc4O)c3n2)c1`: the Inhibition is recorded as 98% in test [1], 99% in test [2] and 0% in test [3].
For `COc1ccc2nccc([C@@H](O)CN3CCC(NC(=O)c4ccc(C5(C(F)(F)F)N=N5)cc4)CC3)c2c1` the same measures were 97%, 41% and 8%.
For `Cn1nccc1C(=O)NCCNCc1cccc(-c2cccc(-c3nc4cc(F)ccc4[nH]3)c2)c1.O=C(O)C(F)(F)F`, in that order: 100%, 7% and 38%.
For `COc1ccc2nc(C)cc(Nc3ccc(N4CCN(C)CC4)cc3)c2c1`, the results for the Inhibition in test [1], in test [2] and in test [3] were 100%, 3% and 1%, respectively.
For `CNCCNCc1ccc(-c2ccc(-c3nc4cc(C(F)(F)F)ccc4[nH]3)cc2)cc1.O=C(O)C(F)(F)F` the same measures were 99%, 92% and 28%.
For `CCOC(=O)c1ccc(NC(=O)Nc2cccc(-c3ccc(-c4nc5cc(F)ccc5[nH]4)cc3)c2)cc1` the same measures were 100%, 97% and 40%.
With `O=C(NC1CCCCN(Cc2ccccc2O)C1)c1ccc(Cl)c(Cl)c1.O=C(O)C(F)(F)F` (stereo not drawn), the Inhibition was 96% in test [1], 96% in test [2] and 0% in test [3].
`Cc1c(F)cc(C(=O)NC2CC2)cc1-c1ccc2c(cnn2S(=O)(=O)c2cccs2)c1`: the Inhibition in test [1] is 92%; in test [2], 68%; in test [3], 32%.
With `Cc1ccc(Nc2nc3cc(Nc4ccnc(Nc5cccc(CS(C)(=O)=O)c5)n4)ccc3o2)cc1.O=C(O)C(F)(F)F`, the Inhibition in test [1] was found to be 100%; in test [2], 81%; in test [3], 55%.
With `COc1ccc(NC(=O)c2cccc(Br)c2)cc1N1CCN(CCCCCCCN2CCN(c3cc(NC(=O)c4cccc(Br)c4)ccc3OC)CC2)CC1.Cl`, the Inhibition in test [1] amounted to 99%; in test [2], 93%; in test [3], 97%.
As for `Cl.NOCCCCOc1ccc(Cl)cc1`, the results for the Inhibition in test [1], in test [2] and in test [3] were 98%, 0% and 2%, respectively.
Regarding `O=C(CCc1c[nH]cn1)Nc1cccc(-c2cccc(-c3nc4cc(C(F)(F)F)ccc4[nH]3)c2)c1`, the Inhibition was 100% in test [1], 99% in test [2] and 17% in test [3].
For `CCOc1cccc(C(=O)Nc2nonc2-c2ccc(OC)c(OC)c2)c1`, in that order: 92%, 95% and 11%.
For `Cc1ccc(OC2CCN(CCCCC3(C)C(=O)Nc4ccccc43)CC2)cc1.Cl` (stereo not drawn) the same measures were 100%, 2% and 63%.
For `COc1ccc(CCNCCCCNCCc2ccc(OC)c3ccccc23)c2ccccc12.CS(=O)(=O)O`, in that order: 100%, 33% and 100%.
As for `O=C(O)C(F)(F)F.O=C1OC2(CN1CC1CCN(Cc3ccc(O)cc3Cl)C1)c1ccccc1-c1ccccc12` (stereo not drawn), the figures for the Inhibition in test [1], in test [2] and in test [3] were 84%, 84% and 16%, respectively.
As for `CCCN1CCN(CC(O)CNC(=O)Nc2ccc(Br)cc2)CC1.O=C(O)C(F)(F)F` (stereo not drawn), the figures for the Inhibition in test [1], in test [2] and in test [3] were 100%, 100% and 10%, respectively.
With `NC1CCN(Cc2cccc(-c3ccc(-c4nc5ccccc5[nH]4)s3)c2)C1.O=C(O)C(F)(F)F` (stereo not drawn), the Inhibition in test [1] is 100%; in test [2] it was 62%; in test [3], 36%.
For `COc1cc(C=CC(=O)N2CCC3(CC2)CC(=O)c2ccccc2O3)cc(OC)c1OC`, in that order: 88%, 66% and 7%.
For `Cn1ccnc1Sc1ncccc1[N+](=O)[O-]`, in that order: 96%, 2% and 0%.
For `COc1ccc(N2CCN(c3nc(N)c4cc(OC)c(OC)cc4n3)CC2C)cc1.Cl` (stereo not drawn) the same measures were 95%, 0% and 8%.
Regarding `O=S(=O)(Nc1ccc(CCN2CCC(N3CCCCC3)CC2)cc1)c1ccccc1C(F)(F)F`, the values for the Inhibition in test [1], in test [2] and in test [3] were 95%, 8% and 9%, respectively.
For `O=[N+]([O-])c1cccc(-c2nc(-c3ccc(Br)cc3)[nH]c2-c2ccc(Br)cc2)c1` the same measures were 99%, 44% and 6%.
Take `COc1cc2ccccc2c(OC)c1CCNCCCCNCCc1c(OC)cc2ccccc2c1OC.CS(=O)(=O)O`: the Inhibition in test [1] is recorded as 99%; in test [2], 30%; in test [3] it was 100%.
On to `CCCCNc1cc(NCCCC)c2c(n1)[nH]c1ccccc12`, for which the Inhibition in test [1] is reported as 100%; in test [2] it was 94%; in test [3] it was 13%.
Consider `CC1CCN(CC[C@H]2CCCN2S(=O)(=O)c2cccc(NC(=O)c3ccc(-c4ccccc4)cc3)c2)CC1`, for which the Inhibition amounted to 87% in test [1], 36% in test [2] and 38% in test [3].
For `CN1CCCN(Cc2ccc(-c3cccc(NC(=O)c4ccc(F)cc4)c3)cc2)CC1.O=C(O)C(F)(F)F`, in that order: 89%, 8% and 29%.
For `Cl.Nc1c2c(nc3ccc(C(=O)Nc4cc(I)c(O)c(I)c4)cc13)CCCC2`, in that order: 96%, 64% and 14%.
For `CCOCn1c(-c2ccccc2)cc2c3c(N)nc(N)nc3ccc21` the same measures were 91%, 66% and 62%.
As to `CN1CCN(CC(=O)Nc2cccc(-c3ccc(-c4nc5cc(C(F)(F)F)ccc5[nH]4)cc3)c2)CC1`, the Inhibition came out at 100% in test [1], 94% in test [2] and 37% in test [3].
For `CCNc1cc(C(=O)N[C@@H](Cc2ccccc2)[C@H](O)CNC2CC3CCC2C3)cc(N2CCCCS2(=O)=O)c1.Cl` (stereo partly drawn), in that order: 99%, 73% and 0%.
For `O=C(NCC1CCN(Cc2ccsc2)C1)c1cc(-c2cccc(C(F)(F)F)c2)cs1.O=C(O)C(F)(F)F` (stereo not drawn) the same measures were 98%, 15% and 37%.
On to `Cc1ccc(NC(=O)N2CCN(CCCCCNC(=O)/C=C/c3ccc(Cl)c(Cl)c3)CC2)cc1C`, for which the figures for the Inhibition in test [1], in test [2] and in test [3] were 94%, 0% and 7%, respectively.
For `O=C(CSc1nc2ccccc2c(=O)n1C1CC1)Nc1cc(C(F)(F)F)ccc1Cl` the same measures were 97%, 96% and 5%.
For `N#Cc1ccc(N2CCN(Cc3cccc(-c4ccc(-c5nc6cc(C(F)(F)F)ccc6[nH]5)cc4)c3)CC2)nc1.O=C(O)C(F)(F)F` the same measures were 100%, 81% and 39%.
For `COc1ccc2nccc([C@@H](O)CN3CCC(NCc4ccc5sc(=O)[nH]c5c4)CC3)c2c1.O=C(O)C(=O)O`, in that order: 98%, 0% and 1%.
With `CC[C@H](C)CNC(=O)c1cccc(-c2cccc(CN3CCC(N4CCCC4)CC3)c2)n1.O=C(O)C(F)(F)F`, the Inhibition was determined as 100% in test [1], 86% in test [2] and 9% in test [3].
For `CC(=O)N1N=C(c2[nH]c3ccc(Br)cc3c2C)OC1c1ccccc1` (stereo not drawn), in that order: 86%, 68% and 8%.
In the case of `CN(CCCCNC(=O)/C=C/c1ccccc1)C1CC2(CCN(C(=O)OC(C)(C)C)CC2)c2ccccc21` (stereo not drawn), the Inhibition in test [1] came to 87%; in test [2], 51%; in test [3], 11%.
For `O=C(NC1CCN(Cc2ccc(O)cc2)CC1)c1ccc(Cl)c(Cl)c1.O=C(O)C(F)(F)F`, in that order: 95%, 3% and 1%.
For `Cc1cc(N[C@@H](CC(C)C)C(=O)NCc2cccs2)nc(NCCc2cccs2)n1.O=C(O)C(F)(F)F` the same measures were 92%, 13% and 0%.
For `O=C(NC1CCC(N2CCC(c3ccccc3C(F)(F)F)CC2)CC1)c1cc2ccccc2[nH]1` (stereo not drawn), in that order: 100%, 98% and 80%.
In the case of `CC1(C)CNCc2cc(NC(=O)/C=C/c3ccc(Cl)cc3)ccc21.Cl`, the Inhibition in test [1] worked out at 82%; in test [2] it was 26%; in test [3], 23%.
For `COc1ccc(-c2nc(NC(=O)Cc3ccc4c(c3)OCCO4)sc2C)cc1`, the Inhibition in test [1] came out at 100%; in test [2], 99%; in test [3] it was 0%.
With `O=C(Nc1ccc(SC(F)(F)F)cc1)Nc1ccc(Cl)c(Cl)c1`, the Inhibition is recorded as 98% in test [1], 99% in test [2] and 15% in test [3].
For `CC(=O)Nc1cccc(-c2cn(-c3ccc(OCc4cccc(F)c4)c(Cl)c3)c3ncncc23)c1` the same measures were 100%, 66% and 7%.
For `CC(C)C[C@@H](CNC[C@H](CC(C)C)NC(=O)OC(C)(C)C)NC(=O)OC(C)(C)C` the same measures were 88%, 58% and 4%.
For `CC(C)(C)c1ccc(NC(=O)Nc2ccc(Cn3ncc(N4CCCNCC4)c(Cl)c3=O)cc2)cc1.O=C(O)C(F)(F)F` the same measures were 95%, 33% and 0%.
For the compound `Cc1cccc2nc(-c3ccc(-c4ccc(NC(=O)NCc5ccccc5)cc4)s3)[nH]c12`, the Inhibition worked out at 93% in test [1], 8% in test [2] and 79% in test [3].
For `CCCCCOc1ccc(C(O)C(CN2CCCCC2)c2ccccc2)cc1.Cl` (stereo not drawn) the same measures were 98%, 95% and 11%.
For `COc1cc2nccc(Nc3ccc4c(cnn4Cc4ccccc4F)c3)c2cc1OC.Cl` the same measures were 100%, 91% and 55%.
